# Data reported in PubChem BioAssay (NCATS).
# Inconclusive results are not listed. Entries that show only a call come without a potency. Calls of active or inactive are those of the source. Unless noted, calls follow the shape of the dose curve; as a rule, active = well fitted curve in the direction sought with a large enough effect; inconclusive = small, poorly fitted or top-dose-only effect, or another doubt; inactive = no such curve, though single readings can be large; an effect the other way counts as inactive or inconclusive.
# Legend:
# [1] = target: Glutathione peroxidase 1 (Homo sapiens) (UniProt P07203); assay: Primary qHTS Assay for Inhibitors of Recombinant Selenoprotein Glutathione Peroxidase 1 (GPX1) (AID 1845191); also: nearly all actives have a fitted effect of over 65% in size; also: potency is read from the fitted curve at half-maximal effect
# How it was run: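 GR-coupled assay: compounds preincubated 30 min at room temperature with GPX1, then reaction started with CHP; final 10 nM GPX1, 1 mM GSH, 0.5 mM CHP, 0.5 mM NADPH, 100 nM GR, 0.01% BSA, pH 7.5 Tris buffer. NADPH fluorescence (340/450 nm) read at 0 and 15 min.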
# [2] = target: Phospholipid hydroperoxide glutathione peroxidase GPX4 (Homo sapiens) (UniProt P36969); assay: Primary qHTS Assay for Inhibitors of Recombinant Selenoprotein Glutathione Peroxidase 4 (GPX4) (AID 1845192); also: nearly all actives have a fitted effect of over 65% in size
# How it was run: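 GR-coupled assay: recombinant GPX4 preincubated 30 min with compound at room temperature; final 200 nM GPX4, 1 mM GSH, 0.5 mM cumene hydroperoxide, 0.5 mM NADPH, 100 nM GR, 0.01% BSA, pH 7.5 Tris. NADPH fluorescence (340/450 nm) read at 0 and 15 min.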
# [3] = qHTS profiling for inhibitors of Plasmodium falciparum proliferation (AID 504749); also: potency is read from the fitted curve at half-maximal effect; as to all read-outs here: nearly all actives have a fitted effect of over 60% in size; settings: P. falciparum in erythrocytes, SYBR Green DNA, 72 h; for activity, negative = inhibition: at 28.7 µM (top of the series)
# How it was run: (§1)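 Readout was DNA-dye fluorescence from lysed cultures, ex 485/em 535 nm. Parasitized red cells had grown 72 h with compound; data scaled between 0.29 uM artemisinin and DMSO wells and corrected using vehicle-only plates.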
# 3D7 = assay: as above; settings: P. falciparum in erythrocytes, SYBR Green DNA, 72 h; series mostly up to 28.7 µM
# How it was run: as §1
# [4] = qHTS drug screen for cell cycle checkpoint inhibitors in PARPi-resistant BRCA-mutant ovarian cancer cell lines. (AID 1963452; calls by dose curve); settings: PEO1/OlaR viability, CellTiter-Glo luminescence, 96 h, stronger effect = lower value
# How it was run: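 PEO1, PEO4 and PEO1/OlaR ovarian cancer cells, 600 per well, exposed 96 h at 37C to a dilution series. Viability read by CellTiter-Glo luminescence, normalized to DMSO and empty wells; activity summarized as Z-AUC.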
# [5] = target: Luciferin 4-monooxygenase (Photinus pyralis) (UniProt P08659); assay: Primary firefly luciferase (FLuc) qHTS assay for identification of artifact compounds. (AID 1845220); settings: outcome: dose series up to 54.1 µM; also: nearly all actives have a fitted effect of over 60% in size
# How it was run: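 Titrated compounds were incubated 15 min at RT, protected from light, with luciferin and ATP at 10 uM; reaction started with 10 nM FLuc, luminescence imaged at 5 min, and concentration-response fitted by Hill equation.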
# [6] = Primary fluorescence-based thiol-reactive (MSTI) qHTS assay for identification of artifact compounds. (AID 1845221);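 also: thiol-reactive compounds lower the probe fluorescence signal; nearly all actives have a fitted effect of over 65% in size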
# How it was run: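 Reactivity toward the thiol probe MSTI (4 uM) is scored by fluorescence at Ex/Em 525/598 nm after 1 h at room temperature. Acetyl-MSTI and MSTI define the activity scale.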
# [7] = system: Nanoluciferase (engineered Oplophorus gracilirostris luciferase); assay: Primary Nanoluciferase (NLuc) qHTS assay for identification of artifact compounds. (AID 1845222);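 also: NLuc secreted into diluted conditioned medium of S16 cells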
# How it was run: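 qHTS format, against NLuc in S16 cell-conditioned medium. Nano-Glo substrate 1:100 was added after 15 min at room temperature. Luminescence was taken after a further 5 min.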
# [8] = Primary redox qHTS assay for identification of artifact compounds. (AID 1845223)
# How it was run: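 Amplex Red (25 uM) and HRP (250 mU/mL) in HBSS, with compounds for 15 min, then 250 uM DTT for 30 min, room temperature, dark. Fluorescence 525/598 nm read; normalized to DMSO and 10 uM DA3003; Hill fit.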
# [9] = measured here: PEO1 parental Z-AUC
# Phospholipid hydroperoxide glutathione peroxidase GPX4 (Homo sapiens), sequence (P36969 whole entry, looked up): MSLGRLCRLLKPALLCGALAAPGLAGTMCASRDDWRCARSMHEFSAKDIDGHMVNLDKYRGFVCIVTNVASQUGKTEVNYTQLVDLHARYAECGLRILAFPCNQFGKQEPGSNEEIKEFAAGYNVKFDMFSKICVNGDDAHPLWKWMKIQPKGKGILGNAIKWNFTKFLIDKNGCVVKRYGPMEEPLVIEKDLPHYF
# Glutathione peroxidase 1 (Homo sapiens), sequence (P07203 whole entry, looked up): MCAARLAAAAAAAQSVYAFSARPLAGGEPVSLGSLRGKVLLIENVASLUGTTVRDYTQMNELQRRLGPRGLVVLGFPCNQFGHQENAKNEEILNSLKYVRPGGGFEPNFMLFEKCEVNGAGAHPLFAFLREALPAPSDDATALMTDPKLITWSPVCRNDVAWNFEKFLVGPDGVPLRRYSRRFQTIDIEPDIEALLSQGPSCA
compound,measurement,setting,value
COc1cc(N)c(Cl)cc1C(=O)NC1CCN(CCCOc2ccc(F)cc2)CC1OC (stereo unspecified),Potency,[1],inactive
same,Potency,[2],inactive
NC(=O)c1cc[n+](CC2=C(C(=O)[O-])N3C(=O)[C@@H](NC(=O)Cc4cccs4)[C@H]3SC2)cc1,Potency,[1],10.1 µM (active)
N[C@@H](CCC(=O)N[C@@H](CS)C(=O)NCC(=O)O)C(=O)O,Potency,[1],inactive
same,Potency,[2],inactive
Oc1c(I)cc(Cl)c2cccnc12,Potency,[1],inactive
same,Potency,[2],inactive
same,Potency,[3]; parasite line A,8.91 µM (active)
same,Potency,[3]; parasite line B,8.91 µM (active)
same,Potency,3D7,inactive
COC(=O)[C@@H]1CC2=CC(=O)CC[C@]2(C)[C@@]23O[C@@H]2C[C@@]2(C)[C@@H](CC[C@@]24CCC(=O)O4)[C@H]13,Potency,[1],inactive
same,Potency,[2],inactive
same,Z-AUC,[4],-0.162 (inactive)
same,Z-AUC,[4]; [9],-0.149
same,Z-AUC,[4]; measured here: PEO4 Z-AUC,0.317
same,"activity, negative = inhibition",[3]; parasite line A,8.39% (inactive)
same,"activity, negative = inhibition",[3]; parasite line B,17.6% (inactive)
same,Potency,3D7,inactive
CCCOC(C(=O)OC1CCN(C)CC1)(c1ccccc1)c1ccccc1,Potency,[1],inactive
same,Potency,[2],inactive
same,"activity, negative = inhibition",[3]; parasite line A,-18.3% (inactive)
CC(=O)OCC(=O)[C@@]1(O)CC[C@H]2[C@@H]3CCC4=CC(=O)C=C[C@]4(C)[C@H]3[C@@H](O)C[C@@]21C,Potency,[1],inactive
same,Potency,[2],inactive
same,outcome,[5],inactive
same,Potency,[6],inactive
same,Potency,[7],inactive
same,outcome,[8],inactive
same,Z-AUC,[4],-0.27 (inactive)
same,Z-AUC,[4]; [9],1.1
same,Z-AUC,[4]; measured here: PEO4 Z-AUC,0.219
CN1C(CCl)Nc2cc(Cl)c(S(N)(=O)=O)cc2S1(=O)=O (stereo unspecified),Potency,[1],inactive
same,Potency,[2],inactive
same,outcome,[5],inactive
same,Potency,[6],inactive
same,Potency,[7],inactive
same,outcome,[8],inactive
same,"activity, negative = inhibition",[3]; parasite line A,6.24% (inactive)
same,"activity, negative = inhibition",[3]; parasite line B,-11.6% (inactive)
same,Potency,3D7,inactive
CN(C)CC/C=C1/c2ccccc2COc2ccc(CC(=O)O)cc21,Potency,[1],inactive
same,Potency,[2],inactive
same,Z-AUC,[4],-0.218 (inactive)
same,Z-AUC,[4]; [9],0.35
same,Z-AUC,[4]; measured here: PEO4 Z-AUC,-0.471
Clc1ccc2c(c1)CCc1cccnc1C2=C1CCNCC1,Potency,[1],inactive
same,Potency,[2],inactive
same,"activity, negative = inhibition",[3]; parasite line A,-8.94% (inactive)
same,"activity, negative = inhibition",[3]; parasite line B,-21.2% (inactive)
OCc1ccccc1O,Potency,[1],inactive
same,Potency,[2],inactive
same,"activity, negative = inhibition",[3]; parasite line A,6.96% (inactive)
same,"activity, negative = inhibition",[3]; parasite line B,8.72% (inactive)
same,Potency,3D7,inactive
C[C@]12CC[C@@H]3c4ccc(O)cc4CC[C@H]3[C@@H]1CC[C@@H]2O,Potency,[1],inactive
same,Potency,[2],inactive
same,Z-AUC,[4],0.573 (inactive)
same,Z-AUC,[4]; [9],0.0962
same,Z-AUC,[4]; measured here: PEO4 Z-AUC,0.419
same,"activity, negative = inhibition",[3]; parasite line A,14.2% (inactive)
same,"activity, negative = inhibition",[3]; parasite line B,10.8% (inactive)
same,Potency,3D7,inactive
